# Hit rate of the full screen: of about 52,000 compounds, about 4,300 (8.3%) were called active. Cut-off read from the data, not from the text of the source: active = survival mostly below about 52% (no sharp cut-off); inactive = mostly above about 56%. Many of the other results were omitted from the sample, so actives are more common in it than they were.
# Test system: DeltatarO mutant
# Assay: S. aureus survival, RN4220 and DeltatarO strains – OD600, teichoic acid synthesis inhibitors, primary screen (AID 463173)
# Settings: S. aureus RN4220 wild type/DeltatarO growth, OD600, 18 h, active compounds read low, screened at 18.75 µg/mL (by protocol)
row,Structure (SMILES),survival
1,Cc1c(C(=O)Nc2ccc(-n3c(C)nc4ccccc4c3=O)cc2)cccc1[N+](=O)[O-],99% (inactive)
2,Cc1ccc(NC(=O)c2nc(S(=O)(=O)Cc3cccc(C)c3)ncc2Cl)cc1,-3% (active)
3,CCOC(=O)c1ccccc1NC(=O)CN1C(=O)CC(c2ccccc2)Sc2ccccc21 (stereo unspecified),92% (inactive)
4,CC(=O)N1C(=O)/C(=C2\SC(=S)N(C(C)C(=O)O)C2=O)c2ccccc21 (stereo unspecified),112% (inactive)
5,O=C(Nc1cccc(F)c1)C1CCCN(S(=O)(=O)c2cccc3cccnc23)C1 (stereo unspecified),70% (inactive)
6,O=C(CN1c2ccccc2S(=O)(=O)c2ccccc21)Nc1ccccc1Cl,57% (inactive)
7,CCOc1ccc(NC(=O)Cn2cc(C(=O)c3ccc(C)c(C)c3)c(=O)c3cc4c(cc32)OCCO4)cc1,62% (inactive)
8,O=C(CSc1nc(-c2cccs2)nc2cc(=O)[nH]n12)Nc1ccccc1Cl,76% (inactive)
9,COc1ccc(S(=O)(=O)NCCc2cn3ccsc3n2)cc1OC,-1% (active)
10,CCN(CC)c1nc(OCC(F)(F)F)nc(N(c2ccccc2)c2ccccc2)n1,76% (inactive)
11,CCc1cccc(NC(c2ccccc2)c2nnc(-c3ccccc3F)o2)c1 (stereo unspecified),11% (active)
12,COc1ccc(NC(=O)CCc2c(C)nn(-c3ccc(N4CCCCC4)nn3)c2C)cc1Cl,87% (inactive)
13,Cc1ccc(C(=O)c2cn(Cc3ccccc3F)c3cc4c(cc3c2=O)OCCO4)cc1,82% (inactive)
14,CC1=Nc2cc(C(=O)NC3CCCC3)ccc2Sc2ccc(C)cc21,59% (inactive)
15,COc1ccc(C2C=C(c3ccccc3)Nc3nc(NC(=O)/C=C/c4ccccc4)nn32)cc1 (stereo unspecified),59% (inactive)
16,Cc1ccc(CSc2ncc(Cl)c(C(=O)Nc3nnc(C)s3)n2)cc1,32% (active)
17,CCc1ccc(NC(=O)CC2C(=O)N(c3cccc(C)c3)C(=O)N2Cc2cccc(OC)c2)cc1 (stereo unspecified),92% (inactive)
18,COc1ccc(Cl)cc1NC(=O)Cn1cnc2sc(C)c(S(=O)(=O)N3CCN(c4ccccc4OC)CC3)c2c1=O,79% (inactive)
19,COc1ccc(N2CCN(S(=O)(=O)c3ccc(C4CCCCC4)cc3)CC2)cc1,79% (inactive)
20,Cc1nn(-c2ccc(N3CCCCC3)nn2)c(C)c1CCC(=O)NCc1ccccc1,67% (inactive)
21,CCOc1ccc(NC(=O)c2c(C)oc3nc(C)nc(N4CCOCC4)c23)cc1,93% (inactive)
22,CCCCOc1cccc(C2c3c(-c4cc(C)ccc4O)n[nH]c3C(=O)N2CCOC)c1 (stereo unspecified),10% (active)
23,Nc1c(C(=O)Nc2cccc(Cl)c2)sc2nc3c(cc12)CN(Cc1ccccc1)CC3,69% (inactive)
24,COc1ccc(C(=O)Nc2nc(-c3ccc(Br)cc3)ns2)cc1,58% (active)
25,COc1ccc(C(=O)Nc2ccc(NC(=O)c3cccs3)cc2)cc1OC,72% (inactive)
26,COc1ccccc1CNc1ccc(-c2nc(C)no2)cc1[N+](=O)[O-],68% (inactive)

row,Structure (SMILES),survival
1,Cc1ccc(C(=O)n2nc(C)c(S(=O)(=O)N3CCCCCC3)c2C)cc1,91% (inactive)
2,O=C(CSc1ncc(-c2ccc(F)cc2)n1Cc1ccco1)OC1CCCCC1,108% (inactive)
3,COc1ccccc1-c1nnc(C2CCN(C(=O)c3ccc(C)cc3)CC2)o1,91% (inactive)
4,CCCS(=O)(=O)N1CCCC(C(=O)NCCOC)C1 (stereo unspecified),55% (inactive)
5,COC(=O)c1ccccc1NC(=S)N(Cc1ccco1)Cc1cc2cc(C)ccc2[nH]c1=O,94% (inactive)
6,CCOC(=O)c1cc2c(=O)n3ccccc3nc2n(CC2CCCO2)c1=NC(=O)c1ccccc1OCC (stereo unspecified),51% (inactive)
7,CN(CC(=O)Nc1ccc(F)cc1F)S(=O)(=O)c1ccc(C(=O)N2CCOCC2)s1,88% (inactive)
8,COc1ccc(-c2nn(-c3ccc(F)cc3F)c3c2cnc2ccc(F)cc23)cc1,79% (inactive)
9,O=C(Cn1c(=O)c2cccn2c2ccccc21)Nc1cc(F)ccc1F,44% (inactive)
10,Cc1cn2c(=O)cc(COC(=O)c3ccc(NC(=O)c4ccc(F)cc4)cc3)nc2s1,96% (inactive)
11,Cc1cccc(NC(=O)C2CCN(S(=O)(=O)c3ccc(F)cc3)CC2)c1C,60% (inactive)
12,O=C(NCCCN1CCN(c2ccccc2F)CC1)C1COc2ccccc2C1 (stereo unspecified),92% (inactive)
13,Cc1cccc(NC(=O)Cn2c(=O)oc3cc(S(=O)(=O)NC4CCCC4)ccc32)c1,82% (inactive)
14,CN(C)S(=O)(=O)c1ccc(C(=O)Nc2c(C(=O)Nc3ccc(F)cc3)oc3ccccc23)cc1,73% (inactive)
15,O=C(Nc1sc2c(c1C(=O)c1ccccc1)CCCC2)c1ccco1,73% (inactive)
16,COc1cc([C@@H]2Nc3c(F)cccc3[C@@H]3C=CC[C@@H]32)cc(Br)c1OC,55% (inactive)
17,CCOC(=O)c1ccccc1NC(=O)COc1ccccc1-c1nnc(-c2ccccc2)o1,49% (inactive)
18,CCCSc1nc2sc3c(c2c(=O)n1-c1ccccc1)CCC(C)C3 (stereo unspecified),2% (active)
19,CCc1ccc(CN(C(=O)Nc2cccc(Cl)c2)c2ccccn2)cc1,94% (inactive)
20,Cc1ccc(NC(=O)C2CCC(CNS(=O)(=O)c3cccc4nsnc34)CC2)c(C)c1 (stereo unspecified),95% (inactive)
21,COc1ccccc1-c1noc(-c2ccc(NC3CCCC3)c([N+](=O)[O-])c2)n1,43% (active)
22,Cc1nc(-c2ccc(C)c(N3CCN(C(=O)Nc4cccc(Cl)c4C)CC3)c2)no1,88% (inactive)
23,COCCNC(=S)N1CCC(NC(=O)Nc2ccc(F)cc2)CC1,91% (inactive)
24,CC1CCN(S(=O)(=O)c2ccc(C(=O)Nc3nc4ccc(F)cc4s3)cc2)CC1,46% (active)
25,Cc1cc(F)ccc1S(=O)(=O)Nc1ccc2oc3c(c2c1)CC(C)CC3 (stereo unspecified),56% (inactive)
26,CC(=O)c1ccc(OC(=O)c2c(-c3ccccc3Cl)noc2C)cc1,94% (inactive)

row,Structure (SMILES),survival
1,COc1ccc(-c2nc3ccccc3o2)cc1NC(=O)c1cccnc1,45% (active)
2,CCOc1ccc(NC(=O)CN(c2ccc(C)cc2)S(=O)(=O)c2cccs2)cc1,83% (inactive)
3,Cc1ccc(-c2nc(CNC(=O)Nc3ccccc3)c(C)o2)cc1,71% (inactive)
4,Cc1cccc(NS(=O)(=O)c2ccc3nc(-c4ccccc4)[nH]c3c2)c1C,109% (inactive)
5,CN(C)c1ccc(-c2noc(C3CC(=O)N(c4ccc5c(c4)OCCO5)C3)n2)cc1 (stereo unspecified),92% (inactive)
6,O=C(NC12CCC(O)C(SC1)C2O)c1ccccc1 (stereo unspecified),109% (inactive)
7,Cc1nc2nc(SCC(=O)NCCc3ccc(Cl)cc3)nn2c(C)c1Cc1c(F)cccc1Cl,0% (active)
8,O=C(Nc1nnc(C(F)(F)F)s1)c1ccccc1,24% (active)
9,CC(C)(C)C(=O)NCCc1nc2ccccc2n1CCCCOc1ccc(Cl)cc1,18% (active)
10,COc1ccc(Cn2c(CCC(=O)Nc3ccc(Br)c(C)c3)nc3cccnc32)cc1,71% (inactive)
11,Cc1nc2sccn2c(=O)c1S(=O)(=O)Nc1cccc(Cl)c1C,68% (inactive)
12,Cc1ccc(NC(=O)C(=O)NCC(c2cccnc2)N2CCc3ccccc32)cc1Cl (stereo unspecified),97% (inactive)
13,Cc1nnc(NC(=O)CSc2nccn2Cc2ccc(F)cc2)s1,0% (active)
14,O=C(Cn1nc(-c2ccccc2)ccc1=O)NCC1COCCO1 (stereo unspecified),92% (inactive)
15,COc1cccc(-c2nnc(SCC(=O)NC3CCCCC3)o2)c1,73% (inactive)
16,O=C(Cn1c(=O)c2cc(Cl)ccc2n2nncc12)Nc1ccccc1,75% (inactive)
17,Cc1ccc(CSc2nc(-c3ccc(C(C)(C)C)cc3)nc3cc(=O)[nH]n23)cc1,89% (inactive)
18,Cc1ccc(CNS(=O)(=O)c2cc3c(cc2Cl)NC(=O)CO3)o1,106% (inactive)
19,Cc1cccc(N2CCN(S(=O)(=O)c3ccc4oc(=O)c5ncn(C)c5c4c3)CC2C)c1 (stereo unspecified),77% (inactive)
20,CCOC(=O)c1ccc(NC(=O)c2csc3c2CCCC3)cc1,36% (active)
21,COc1ccccc1C(=O)Nc1ccc(-c2nc3ccccc3s2)c(C)c1,83% (inactive)
22,COc1cccc(NC(=O)CSc2nc(C)c(Cc3ccccc3)c(=O)[nH]2)c1,58% (inactive)
23,CCOc1ccc(C(=O)Nc2cc(-c3nc4cc(OC)ccc4o3)ccc2C)cc1[N+](=O)[O-],62% (inactive)
24,CCCCNC(=O)c1c(C)oc2ncn(CC(C)C)c(=O)c12,6% (active)
25,CCCCc1nn2c(C)c(-c3ccc(OCC)cc3)nc2s1,103% (inactive)
26,Cc1cc(-c2ccccc2)nc2cc(C(N)=O)nn12,71% (inactive)

row,Structure (SMILES),survival
1,CCOc1ccc(CNS(=O)(=O)c2ccc3[nH]c(=O)ccc3c2)cc1,85% (inactive)
2,COc1ccccc1NC(=O)CN1C(=O)CC(c2ccc(C)c(C)c2)=Nc2ccccc21,84% (inactive)
3,CCCCn1c(SCC(=O)NCCCOC)nc2c(sc3ccccc32)c1=O,128% (inactive)
4,Cc1nc2nc(SCC(=O)NCCc3ccc(Cl)cc3)nn2c(C)c1Cc1ccccc1,46% (active)
5,Cc1ccc(Nc2c(C(C)C)c(C)c(C#N)c3nc4ccccc4n23)cc1,62% (inactive)
6,O=C1CCC(=O)N1CNc1ccccc1,85% (inactive)
7,CCOC(=O)c1cnc2cc(C(F)(F)F)ccc2c1Nc1cc(C)ccc1OC,71% (inactive)
8,Cc1ccccc1Nc1c(-c2ccc(O)cc2)nc2c(C)cccn12,72% (inactive)
9,O=C(Nc1cccc2cccnc12)c1ccc(-c2cccc(Cl)c2)o1,3% (active)
10,CCC(=O)N1CCc2cc(S(=O)(=O)NC(Cc3ccccc3)C(=O)Nc3ccccc3C)ccc21 (stereo unspecified),118% (inactive)
11,Cc1ccc(S(=O)(=O)Cc2nc(-c3ccc(C(=O)NCCCOC(C)C)cc3)oc2C)cc1,72% (inactive)
12,Cc1nc2cc(-c3cccc(F)c3)nn2c(C)c1CCC(=O)N1CCN(c2ccc(F)cc2)CC1,56% (inactive)
13,COc1cccc(CNC(=O)c2c(C)nn(-c3cccc(C)c3)c2-n2cccc2)c1,81% (inactive)
14,CCCC(=O)Nc1cccc(-c2cn3c(C)csc3n2)c1,-5% (active)
15,COc1ccc(C(=O)N(Cc2ccc(C(C)C)cc2)C2CCS(=O)(=O)C2)cc1 (stereo unspecified),62% (inactive)
16,COc1ccc(C)cc1NC(=O)N1CCC(CN2CCC(C)CC2)CC1,91% (inactive)
17,O=S(=O)(Nc1ccc(-c2ccc(N3CCCC3)nn2)cc1)c1ccccc1Cl,66% (inactive)
18,COc1ccccc1C(=O)n1nc(-c2cccnc2)nc1NCc1ccccc1,64% (inactive)
19,Cc1ccc(C)c(N2CCN(C(=O)Cn3cnc4onc(-c5ccc(F)cc5)c4c3=O)CC2)c1,83% (inactive)
20,CCN(CC)S(=O)(=O)c1cccc2nsnc12,79% (inactive)
21,Cc1cccc(NC(=O)Cn2nnc(C(=O)Nc3ccccc3Br)c2N)c1C,8% (active)
22,COCCOC(=O)C1=C(C)N=C2SCCC(=O)N2C1c1ccc(OCc2ccccc2)c(OC)c1 (stereo unspecified),58% (inactive)
23,CCC1CCCCN1C(=O)CCS(=O)(=O)c1cc2c(cc1C)NC(=O)CO2 (stereo unspecified),81% (inactive)
